Hits are enriched below; roughly 18% of the tested compounds scored in any of these assays.
TDP1 block = inhibitors of human tyrosyl-DNA phosphodiesterase TDP1; Q9NUW8; recombinant TDP1, AlphaScreen DNA substrate cleavage; Potency, µM (highest dose often 130 µM), most hits filed as inhibitors; 350,000 compounds, 0.28% hits; also: nearly all actives have a fitted effect of over 40% in size
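Here, a 5' biotin and 3' phosphotyrosine-FITC DNA oligonucleotide reports Tdp1 activity: intact substrate bridges AlphaScreen beads, while cleavage leaves a 3' phosphate and drops signal. All incubations at room temperature.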
DT40 TDP1 CPT = DT40-hTDP1 cell growth loss with CPT. chicken DT40 Tdp1-/-;hTDP1 cells + 20 nM CPT, ATP luminescence, 48 h. 420,000 compounds, 12% hits. Potency, µM (top dose mostly 46.2 µM), hits mostly inhibitors. AID 686979; also: nearly all actives have a fitted effect of over 55% in size
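Chicken DT40 Tdp1-/- cells complemented with human TDP1, 400 cells/well, exposed to compounds plus 20 nM camptothecin for at least 48 h at 37 C; viability read as ATP content by CellTiter-Glo luminescence.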
VDR inhibitor = blocks the human vitamin D receptor; P11473; Potency, µM, hits mostly inhibitors; VDR-SRC2-3 peptide fluorescence polarization, 2 h; 400,000 compounds, 0.93% hits
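After 23 nl compound addition and a short centrifugation, plates sat for 2 hours at ambient temperature; polarization of fluorescence then indicated loss of VDR binding to peptide SRC2-3.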
DT40 TDP1 no CPT = qHTS for Inhibitors of human tyrosyl-DNA phosphodiesterase 1 (TDP1): qHTS in cells in absence of CPT; DT40 Tdp1-/- hTDP1 cells, no CPT, ATP luminescence, 48 h; Potency, µM (titrated, usually from 46.2 µM), usual class: inhibitors; 420,000 compounds, 15% hits; AID 686978, 2013; also: nearly all actives have a fitted effect of over 55% in size
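DT40 Tdp1-/-;hTDP1 cells, no CPT (DMSO vehicle only), 400 cells/well; compounds pin-transferred; ≥48 hr, 37 °C; CellTiter-Glo 30 min RT dark, luminescence read.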
KAT2A inh = inhibitors of human GCN5L2 histone acetyltransferase | 390,000 compounds, 0.21% hits | GCN5L2 HAT assay, ThioGlo1 CoA-SH fluorescence | Potency, µM (doses to about 58.9 µM), most hits filed as inhibitors | AID 504327 | Q92830
Target sequence (Q92830 whole entry, looked up): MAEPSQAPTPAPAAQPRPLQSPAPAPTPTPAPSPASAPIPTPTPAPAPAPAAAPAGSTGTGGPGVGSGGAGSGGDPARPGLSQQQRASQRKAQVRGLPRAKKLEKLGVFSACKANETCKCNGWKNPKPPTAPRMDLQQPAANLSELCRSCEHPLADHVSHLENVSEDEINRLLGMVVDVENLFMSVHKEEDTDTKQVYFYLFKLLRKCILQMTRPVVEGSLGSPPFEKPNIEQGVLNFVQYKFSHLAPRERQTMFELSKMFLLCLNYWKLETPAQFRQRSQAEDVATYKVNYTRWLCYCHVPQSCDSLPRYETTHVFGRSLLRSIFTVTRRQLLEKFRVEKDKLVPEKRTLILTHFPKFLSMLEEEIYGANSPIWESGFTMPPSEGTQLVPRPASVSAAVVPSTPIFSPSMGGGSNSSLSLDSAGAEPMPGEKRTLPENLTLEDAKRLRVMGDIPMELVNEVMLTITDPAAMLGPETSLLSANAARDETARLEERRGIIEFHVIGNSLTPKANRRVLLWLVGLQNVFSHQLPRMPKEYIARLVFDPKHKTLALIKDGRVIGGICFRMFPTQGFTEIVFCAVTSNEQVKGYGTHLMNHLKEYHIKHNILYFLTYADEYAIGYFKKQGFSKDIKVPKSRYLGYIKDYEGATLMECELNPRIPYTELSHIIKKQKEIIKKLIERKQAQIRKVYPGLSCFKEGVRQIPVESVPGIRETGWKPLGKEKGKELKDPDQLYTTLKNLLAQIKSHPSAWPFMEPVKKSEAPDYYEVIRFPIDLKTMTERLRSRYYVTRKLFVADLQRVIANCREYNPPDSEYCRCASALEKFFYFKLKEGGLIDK
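Fluorescence readout, Ex340nm/Em540nm: ThioGlo1 (50uM final) reacts with free CoA thiol released as 20nM GCN5L2 acetylates H3(1-25) peptide (75uM) using acetyl-CoA (70uM). Compound and enzyme sat 15 min beforehand; 20 min room-temperature reaction.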
PLK1 PBD inh = PLK1 (human) polo-box domain binding inhibition; Plk1 PBD binding of FITC phosphopeptide, fluorescence polarization; Potency, µM, most hits filed as inhibitors; 360,000 compounds, 2.8% hits; AID 720504; also: series mostly up to about 57 µM; nearly all actives have a fitted effect of over 65% in size
Hits are given with their value; n = inactive; u = inconclusive; x = no result shown; [ ] = dose if it differs, or a comment. Calls follow the shape of the dose curve; as a rule, active = well fitted curve in the direction sought with a large enough effect; inconclusive = small, poorly fitted or top-dose-only effect, or another doubt; inactive = no such curve, though single readings can be large; an effect the other way counts as inactive or inconclusive.

SMILES	TDP1 block	DT40 TDP1 CPT	VDR inhibitor	DT40 TDP1 no CPT	KAT2A inh	PLK1 PBD inh
CCn1nc(C)cc1C(=O)NCC1Cc2cccc(-c3cccnc3)c2O1 (stereo not drawn)	x	n[9.04 µM]	x	u	x	x
CCn1cc(C(=O)NCc2ccc(Cl)cc2)c(=O)c2cc(S(=O)(=O)N3CCOCC3)ccc21	n	21µM	n	23µM	n	n
COC(=O)c1ccc(OC)c(Cn2c(=O)n(-c3cccc(Cl)c3)c(=O)c3c2c2cc(C)ccc2n3C)c1	n	n	n	n	n	x
Cc1ccc(NC(=O)c2ccc3nc[nH]c3c2)c(O)c1	n	n	n	n	n	n
COc1ccc(CCCc2nc3ccccc3[nH]2)cc1	x	n	n	u	n	n
Cc1ccc(C(=O)Nc2sc3c(c2C(=O)O)CCCCC3)o1	n	u	n	15µM	n	n
O=C(c1ccco1)n1nc(-c2cccnc2)nc1NCc1ccco1	n	u	n	23µM	n	n
O=S(=O)(c1ccc(Cl)cc1)N1CCOCC1	n	n	n	n	x	x
O=C(NNC(=O)c1cc2cc3ccccc3nc2s1)c1cccc(C(F)(F)F)c1	x	n	n	n	n	n
CCOC(=O)c1ccc(N2C(=O)c3n[nH]c(-c4cccs4)c3C2c2cccc(O)c2)cc1 (stereo not drawn)	n	16.4µM	n	20.6µM	n	x
CCN1CCN(C(=O)NC(C(=O)NC2C(=O)N3C2SC(C)(C)C3C(=O)O)c2ccccc2)C(=O)C1=O (stereo not drawn)	n	n	n	n	n	x
COc1ccccc1CN1CCCC2(CCN(S(=O)(=O)c3ccccc3)CC2)C1	x	n	n	n	n	x
CCOC(=O)C1CCN(C(=O)C(C)c2ccc([N+](=O)[O-])cc2)CC1 (stereo not drawn)	n	u	n	n	n	n
C=CCc1cccc(/C=N/NC(=O)CN2CCN(Cc3ccccc3)CC2)c1O	n	x	n	x	n	x
Cc1ccccc1Oc1nc2c(c(=O)n(C)c(=O)n2C)n1Cc1ccc(Br)cc1	x	n	n	n	n	x
CCSc1cc(N2CCOCC2)nc(-c2ccccc2)n1	n	n	n	n	n	n
Cc1nc(N2CCCC2)c2nnn(Cc3ccccc3Cl)c2n1	n	13µM	n	26µM	n	n
CCOC(=O)C(CCc1ccccc1)NC(C)C(=O)N1Cc2cc(OC)c(OC)cc2CC1C(=O)O (stereo not drawn)	n	x	n	x	n	x
CN1/C(=C\C(=O)CSc2nnc(NCc3ccccc3)s2)C(C)(C)c2ccccc21	n	15µM	n	u	n	n
O=C(NCCN1CCOCC1)c1cccc(NS(=O)(=O)c2ccc(Br)cc2)c1	x	n	n	n	n	n
CCC(C)(C)n1nnnc1C(c1cc2cccc(C)c2[nH]c1=O)N1CCCC1 (stereo not drawn)	n	u	n	n	n	n
Cn1c(CN2CCCCC2)nc2cc(NC(=O)c3ccccc3Cl)ccc21	n	16.4µM	n	23.1µM	n	n
Cc1ccc2c(=O)cc(C(=O)Nc3sc4c(c3C(=O)NCC3CCCO3)CCC4)oc2c1 (stereo not drawn)	n	n	n	n	n	x
CC1Cc2ccccc2N1C(=O)CSc1nnc(-c2cccc(Cl)c2)o1 (stereo not drawn)	n	15µM	n	u	n	x
COc1cccc(C(=O)Nc2ccc(C)cc2)c1	n	n	n	n	n	n
SMILES	TDP1 block	DT40 TDP1 CPT	VDR inhibitor	DT40 TDP1 no CPT	KAT2A inh	PLK1 PBD inh
O=C(Nc1ccncc1)c1cc(-c2ccccc2)nc2ccccc12	x	u	x	21µM	x	n
O=C1NN(c2ccccc2)C(=O)/C1=C/c1ccc(-c2ccc(C(=O)O)cc2)o1	x	n	u	n	u	21µM
Cc1ccc(NC(=O)CCC(=O)N/N=C/C=C/c2ccccc2)cc1	n	n	n	n	n	n
O=C1c2cccc3cccc(c23)C(=O)N1OS(=O)(=O)c1ccc(Br)cc1	n	u	n	10µM	n	n
Cc1onc(-c2ccccc2)c1C(=O)NNC(=S)NC(=O)c1ccc(Br)cc1	n	u	n	u	n	n
COc1cccc(-c2cnc3c(NC=O)cc(-c4ccc(OC)cc4OC)cn23)c1	x	0.015µM	x	0.021µM	x	n
CC1Cc2ccccc2N1C(=O)CN1CCC(n2nnc3cc(C(F)(F)F)ccc32)CC1 (stereo not drawn)	n	u	n	23µM	n	u
CC(C)N1CC2(CC(c3ccc(Cl)cc3Cl)=NO2)CN1C(=O)c1ccc(C(C)(C)C)cc1 (stereo not drawn)	x	15µM	x	12µM	x	n
NNC(=O)CN1C(c2ccccc2Br)=Nc2ccc(Br)cc2C1c1ccccc1 (stereo not drawn)	n	u	71µM	16µM	n	n
O=C(Nc1cccnc1)c1ccc2nc(-c3ccccc3)c(-c3ccccc3)nc2c1	n	23µM	n	15µM	n	n
COc1ccc(CCN=C(N)C(C)c2ccccc2)cc1OC (stereo not drawn)	n	n	n	u	n	n
COc1ccc(OC)c(S(=O)(=O)NC2CC(=O)N(c3ccc(C)c(C)c3)C2)c1 (stereo not drawn)	x	n	n	n	n	n
CCn1nc(C)c(CNC(=O)c2cc(COc3ccccc3SC)on2)c1C	n	21µM	n	u	n	n
CCOC(=O)CN(C)C(=O)CCc1nnc(-c2ccc(-c3ccccc3)cc2)o1	x	u	n	u	n	n
COCCCn1cc(CN2CC(N3CCN(Cc4cccc(C)c4)CC3)CS2(=O)=O)nn1 (stereo not drawn)	x	n	x	n	x	n
CC(=O)Cc1nsc(NC(=O)c2ccc(-c3ccc(Cl)cc3Cl)o2)n1	n	n	n	u	n	n
COc1ccc(CN2COc3ccc4c(-c5ccc(OC)cc5)cc(=O)oc4c3C2)cc1	n	9.2µM	n	20.6µM	n	x
C/C(=N\NC(=O)c1cccc2ccccc12)c1ccccn1	n	1.2µM	n	1.5µM	u	n
O=C(NNC(=S)NC1CCCCC1)c1ccc(Cl)s1	n	n	n	14.6µM	n	n
Cn1c(=O)c2c(-c3ccccc3Cl)n(-c3cc(Cl)ccc3O)cc2n(C)c1=O	n	21µM	n	u	n	x
Cc1ccc(NC(=O)c2ccc(C(=O)c3ccccc3)cc2)nc1	x	18µM	n	u	n	n
COc1cccc(CN2CCN(C3CCN(c4ccccc4C)CC3)CC2CCO)c1 (stereo not drawn)	n	u	n	18.4µM	n	n

Screening data (PubChem)
